# Screening results (PubChem BioAssay)
# Shown are actives, neighbours in structure and some others; about 9.2% of the full set was active somewhere.
# USP7 block – blocks human USP7 ubiquitin-rhodamine cleavage | 47,000 tested, 0.3% active | AID 1645854 | Q93009 | inhibition, % at 20 µM | purified USP7, Ub-rhodamine cleavage fluorescence
# USP10 block – blocks human USP10 ubiquitin-rhodamine cleavage. 47,000 tested, 1.1% active. inhibition, % at 20 µM. purified USP10, Ub-rhodamine fluorescence, 60 min. Q14694. AID 1645856
# UCHL1 block – human UCHL1 deubiquitinase inhibition | P09936 | purified UCHL1, Ub-rhodamine cleavage fluorescence | inhibition, % at 20 µM | 47,000 tested, 0.2% active | AID 1645859
# USP8 block – inhibitors of human USP8 deubiquitinase | purified USP8, Ub-rhodamine cleavage fluorescence, 30 min | AID 1645853 | 47,000 tested, 4.2% active | inhibition, % at 20 µM | P40818
# USP17 inh – blocks human USP17 ubiquitin-rhodamine cleavage; inhibition, % at 50 µM; purified USP17, Ub-rhodamine cleavage fluorescence, 3 h; AID 1645855; 47,000 tested, 6.5% active
# OTUD3 inh – human OTUD3 deubiquitinase inhibition | Q5T2D3 | purified OTUD3, Ub-rhodamine fluorescence, 2 h | inhibition, % at 25 µM | 47,000 tested, 0.7% active | AID 1645858
# Active calls of the source: *; . = no result given. No stated cut-off is given here; in the data, active means inhibition above about 30%; inactive means the rest.
SMILES,USP7 block,USP10 block,UCHL1 block,USP8 block,USP17 inh,OTUD3 inh
Clc1ccccc1CSc1nnc(C2CCCCC2)n1Cc1ccccc1,-55,17,6,11,37*,23
CC(Oc1ccccc1)C(=O)NCc1cnn2ccccc12 (configuration not stated),-4,-2,-1,-27,-13,-5
CCn1cnc2cc(NCc3cccc(OC)c3O)ccc21,-1,0,-1,40*,7,-1
CC1Oc2ccc(NC(=O)c3ccc(NS(=O)(=O)c4ccc5c(c4)OCCO5)cc3)cc2NC1=O (configuration not stated),9,4,3,-19,5,-4
Cc1ccc2[nH]c(=O)c(CN(CC3COCCO3)S(=O)(=O)c3ccc(F)cc3)cc2c1 (configuration not stated),5,23,0,35*,76*,-7
CCC1(c2ccccc2)NC(=O)N(CC(=O)N(c2ccccc2)C(C)C)C1=O (configuration not stated),0,3,2,13,13,14
CCN(CC)C(=O)[C@@]1(c2ccccc2)C[C@H]1COc1ccc(C(=O)O)cc1,1,-1,-5,-10,-4,-6
Cc1ccc2c(Nc3ccccc3)c(-c3nc(C)no3)cnc2n1,-12,-2,-8,-3,-14,-2
O=C(Cn1c2ncccc2c(=O)n1-c1ccccc1)NCc1ccc(Cl)cc1,2,6,-1,2,28,-1
COc1cccc(-c2nc(-c3ccccc3OCC(=O)Nc3ccccc3C)no2)c1,-2,-5,-5,-23,23,0
COCC(=O)N1C[C@@H]2CC[C@H](Oc3cccc(F)c3)[C@@H]2C1,2,0,0,5,5,2
Cc1cc(C(=O)N2CCCCC2)c2c(=O)n(Cc3ccc4nonc4c3)c(=O)n(C)c2n1,-22,-4,-2,43*,34*,7
Cn1c(=O)c(C(CO)CCO)nc2c(OCc3ccccc3)nc(N)nc21 (configuration not stated),7,-1,-3,-10,6,4
CCN1CCCC1CN(Cc1cc2cc(OC)ccc2[nH]c1=O)C(=O)Nc1ccccc1Cl (configuration not stated),-7,-3,-4,-38,49*,-16
Cc1nn(-c2ccccc2)nc1C(=O)Nc1ccc(N(C)C)nc1,-22,-10,-35,-94,-189,-173
O=C(NCc1ccco1)c1ccc(Oc2cc(Cl)cc(Cl)c2)o1,1,13,3,10,37*,2
Cc1ccc(-c2nc3cccnc3n2C2CCN(C(=O)c3ccncc3)C2)cc1 (configuration not stated),-39,4,0,-145,-20,1
CC(=O)c1cccc(NC(=O)COC(=O)c2sc3cc(F)ccc3c2Cl)c1,10,31*,5,26,5,0
O=C1CC(c2ccco2)Cc2nc(N3CCc4ccccc4C3)ncc21 (configuration not stated),0,6,5,3,44*,-1
O=c1[nH]c(N2CCCCC2)nc2c1CCN(Cc1cccn1-c1cccnc1)C2,-5,-13,-10,-17,-55,-72
COc1ccc(S(=O)(=O)N(CC(=O)NCc2ccc3c(c2)OCO3)c2ccc(F)cc2)cc1OC,3,2,2,16,34*,17
Cc1ccc(-c2cc(C(=O)Nc3nnc(C)s3)[nH]n2)c(O)c1,-5,4,0,0,30,0
Cc1ccccc1CNC(=O)c1cc2occc2c(Nc2ccc(F)cc2)n1,11,24,2,55*,23,8
COc1ccc(CCNC(=O)c2ccc3c(c2)SC2=NS(=O)(=O)CCN23)cc1,3,8,-2,35*,-3,-19
O=C(CNc1nc(Nc2ccccc2)nc(Nc2ccccc2)n1)Nc1ccccc1F,8,10,9,7,44*,9
CCCCCn1c(SCc2cccnc2)nc2cc(C(=O)NCc3ccco3)ccc2c1=O,-22,13,0,-3,0,-8
CC(OC(=O)c1cc(S(=O)(=O)Nc2ccccc2F)ccc1Cl)C(=O)Nc1ccc([N+](=O)[O-])cc1C(F)(F)F (configuration not stated),2,36*,6,-97,10,5
COc1ccc(NC(=O)CC(=O)c2ccc([N+](=O)[O-])cc2)cc1S(=O)(=O)Nc1ccc(Cl)cc1,18,49*,4,58*,38*,13
